ASM inhibitor: Inhibitors of Secretory Acid Sphingomyelinase (S-ASM): qHTS | Sphingomyelin phosphodiesterase (Homo sapiens), P17405 | placental ASM, HMU-PC fluorogenic substrate, 60 min | Potency, µM (titrated, usually from 57.5 µM), for inactives: top-dose activity change, negative = inhibition, actives largely listed as inhibitors | 340,000 tested, 0.006% active | AID 504937, 2011; further: potency means the concentration at half of the fitted maximal effect
Target sequence (P17405 47-631 limits assumed): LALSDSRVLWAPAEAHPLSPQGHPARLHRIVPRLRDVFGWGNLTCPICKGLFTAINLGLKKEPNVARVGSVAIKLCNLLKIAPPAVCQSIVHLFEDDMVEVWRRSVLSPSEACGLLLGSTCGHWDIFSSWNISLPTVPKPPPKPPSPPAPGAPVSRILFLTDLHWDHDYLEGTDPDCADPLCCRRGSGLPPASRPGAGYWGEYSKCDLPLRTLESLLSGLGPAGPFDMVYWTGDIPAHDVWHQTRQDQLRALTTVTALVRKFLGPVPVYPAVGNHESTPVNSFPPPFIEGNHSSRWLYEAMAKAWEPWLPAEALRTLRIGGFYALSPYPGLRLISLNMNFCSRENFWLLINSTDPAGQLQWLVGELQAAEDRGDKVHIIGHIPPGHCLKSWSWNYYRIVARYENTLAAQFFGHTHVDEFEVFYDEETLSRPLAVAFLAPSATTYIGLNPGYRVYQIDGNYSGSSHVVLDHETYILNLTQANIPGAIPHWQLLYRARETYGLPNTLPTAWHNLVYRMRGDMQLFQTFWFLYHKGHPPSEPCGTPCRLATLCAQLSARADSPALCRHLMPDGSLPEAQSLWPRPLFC
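Human placenta-derived ASM preincubated with compound 10 min at room temperature, then reacted with 9 uM (final) fluorogenic HMU-PC substrate for 60 min at 37 C. Stop solution raises pH to 10; fluorescence read at Ex 386/Em 447 nm.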
MmCpn inh: Inhibitors of TCP-1 ring complex (TRiC) of Methanococcus maripaludis (MmCpn): qHTS | Chaperonin Mm-Cpn (Methanococcus maripaludis) | purified Mm-Cpn ATPase, ADP Transcreener TR-FRET | Potency, µM (doses to about 76.9 µM), for inactives: top-dose activity, negative = inhibition, actives largely listed as inhibitors | 330,000 tested, 0.031% active | AID 504842, 2011; further: potency means the concentration at half of the fitted maximal effect; on the % scale 0 is the no-effect control and ±100 the full control effect; nearly all actives have a fitted effect of over 80% in size
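Purified archaeal Mm-CPN (25nM final) preincubated 10 min at 37degC with compound, then 10uM ATP for 30 min at 37degC; ADP measured by HTRF Transcreener TR-FRET; buffer 30 mM TRIS pH 7.4, 100mM KCl, 5mM MgCl2, 1mM DTT.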
CCT chaperon mod: High-Throughput Screening for Modulators of Cytosolic Chaperonin Activity; activity change, % (no concentration beside the values), hits read low; purified chaperonin ATPase assay, HTRF ADP detection, 30 min; 360,000 tested, 0.3% active; in the data active means activity change below about -30%; further: on the % scale 0 is the no-effect control and ±100 the full control effect
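First, chaperonin was dispensed at 40 nM or 20 nM final depending on batch activity. Next, compounds were pinned at 76 uM and ATP added at 10 uM. After 30 min at 37 °C, ADP detection reagents ran 30 min at ambient temperature.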
USP2a inh: qHTS Assay for Inhibitors of Ubiquitin-specific Protease USP2a Using CHOP2 as the Reporter; USP2 core, Ub-CHOP2 coupled fluorogenic reporter, 485/531; 330,000 tested, 0.01% active; Ubiquitin carboxyl-terminal hydrolase 2 (Homo sapiens), O75604; Potency, µM (highest dose often 38.3 µM), inactives show top-dose activity change, negative = inhibition, actives largely listed as inhibitors;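 further: potency means the concentration at half of the fitted maximal effect; plate controls were DMSO wells for no effect and full inhibition by NEM control for full effect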
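Deubiquitinase activity read as fluorescence (485/531 nm) after Ub-CHOP2 cleavage activates the enterokinase reporter on its substrate; USP2 core 10nM, Ub-CHOP2 and substrate 25nM each, 30min compound preincubation then 60min RT; data normalized to NEM, curves fitted.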
Active calls of the source: *; ? = inconclusive; · = no result shown. Only some compounds are listed: those with a hit (about 0.3% of all), similar ones and a draw of the others. Unless noted, the call rests on the fitted dose curve; in most records, active means well fitted curve in the direction sought with a large enough effect; inconclusive means small, poorly fitted or top-dose-only effect, or another doubt; inactive means no such curve, though single readings can be large; an effect the other way counts as inactive or inconclusive.

SMILES	ASM inhibitor	MmCpn inh	CCT chaperon mod	USP2a inh
CC(=O)Nc1cc(-c2cccc(C(=O)NCCN(C)C)c2)cn2c(-c3ccc(S(C)(=O)=O)cc3)cnc12	·	·	-2	·
CN1CCN(/C=N/C2=C(C#N)C(c3ccccc3)C3=C(CC(C)(C)CC3=O)O2)CC1 (stereo unspecified)	0%	0%	-34*	3%
Cc1cc2c(=Cc3ccc(N(C)C)cc3)c3ccccc3n2[n+]1C	?	·	-45*	·
CCc1ccc(C2C(C#N)=C(N)SC(N)=C2C#N)s1	-3%	35µM*	-8	?
COCCn1c(C)cc(/C=C2/NC(=O)N(c3ccc(Cl)cc3)C2=O)c1C	1%	-1%	1	1%
O=C(CNCc1ccccn1)N1CCc2ccccc2C1	10%	-1%	-44*	0%
COc1ccc(-c2nc(NC(=O)CSCCO)sc2C)cc1	-2%	-2%	-56*	-1%
Cc1ccc(NC(=O)CSCc2c(C)noc2C)cc1C	4%	1%	-44*	2%
Cn1cccc([N+](=O)[O-])c1=O	·	·	2	·
Cc1c(N=C(N)/N=C(\N)Nc2ccc(Br)cc2)c(=O)n(-c2ccccc2)n1C	4%	-1%	0	2%
CC1CC(C)CN(C(=O)c2ccncc2)C1 (stereo unspecified)	-1%	0%	-38*	1%
Cc1cc(C)nc(SCC(=O)N2CCc3ccccc32)n1	3%	·	3	·
CNC[C@H]1Oc2c(NS(=O)(=O)c3ccc(F)cc3)cccc2C(=O)N([C@H](C)CO)C[C@@H]1C	-4%	-1%	0	0%
Cc1ccc(CNC(=O)c2cc3c(=O)n(C)c4ccccc4c3n2C)cc1	4%	0%	-32*	0%
CCC1CCCCN1C(=O)C(=O)c1cn(CC(=O)N(CC)CC)c2ccccc12 (stereo unspecified)	2%	-1%	0	-13%
O=C(CSc1nnc(-c2ccc(F)cc2)o1)N1CCN(C(=O)c2ccco2)CC1	4%	1%	-1	0%
CCCCCOC(=O)Nc1ccc(S(=O)(=O)Nc2cccc([N+](=O)[O-])c2)cc1	-27%	0%	-53*	-4%
COc1ccc(NC(=O)NC(C)(C(F)(F)F)C(F)(F)F)cc1	3%	1%	-79*	2%
CCOC(=O)COc1c(C(=O)OC)sc2ncccc12	4%	0%	-4	1%
CN(C)C(CNC(=O)CCOc1ccccc1)c1ccco1 (stereo unspecified)	18%	-1%	1	1%
O=C(COC(=O)C(O)c1ccccc1)c1ccc2c(c1)OCCO2 (stereo unspecified)	0%	-1%	-39*	2%
Cc1ccn2c(=O)c(C(=O)NCCN3CCOCC3)c(O)nc2c1	5%	0%	0	1%
C=C1c2cccc(O)c2C(=O)C2C(=O)[C@]3(O)C(=O)C(C(N)=O)C(=O)[C@@H](N(C)C)[C@@H]3[C@@H](O)[C@H]12 (stereo partly specified)	6%	?	0	7.1µM*
CCOC(=O)N1CCC(NCCNC(=O)c2ccc(Cl)cc2)CC1	6%	2%	-1	2%
Cc1ccc(N2C(=O)CC(Sc3nccc(C)n3)C2=O)cc1 (stereo unspecified)	-2%	-4%	-53*	0%
SMILES	ASM inhibitor	MmCpn inh	CCT chaperon mod	USP2a inh
C[C@H](CO)N1C[C@H](C)[C@@H](CN(C)C(=O)Nc2ccccc2)Oc2ccc(NC(=O)Nc3ccccc3)cc2C1=O	-4%	0%	-44*	-1%
N#Cc1c2n(c3c(=O)n(Cc4ccccc4Cl)cnc13)CCCCC2	0%	-3%	-32*	3%
COc1c(F)c(F)c(C(=O)O)c(Nc2ccccc2)c1F	9%	0%	-78*	1%
CC1=C(C(=O)N(C(C)C)C(C)C)CC(CC(=O)NC2CCCCC2)C(=O)N1Cc1ccccc1 (stereo unspecified)	·	·	-2	·
COc1cc(CCC(=O)NCc2ccc(S(N)(=O)=O)cc2)cc(OC)c1OC	0%	-1%	-94*	4%
CCOC(=O)c1cc(C(C)(C)C)oc1CN	0%	1%	1	6%
COc1ccc(S(=O)(=O)N(C(=O)c2ccncc2)c2ccc3oc4c(c3c2)CCCC4)cc1	-1%	1%	-42*	-7%
O=C(COC(=O)c1cc(F)c(F)cc1Cl)NC1CC1	4%	1%	-3	-2%
CC(c1ccco1)N(C(=O)c1cccc(Br)c1)c1ccccn1 (stereo unspecified)	4%	3%	-2	1%
O=C1CSC(=S)N1Nc1ccccc1	-2%	·	-34*	·
Cn1nccc1C(=O)Nc1ccc2c(c1)OCO2	1%	-2%	-55*	1%
CCn1nnnc1SCC(=O)N1CCN(c2ccccc2)CC1	4%	-1%	-1	1%
CC(=O)N1CCN(c2c(F)c(F)c(C(F)(F)F)c(F)c2F)CC1	1%	0%	-38*	1%
CCOC(=O)n1c2ccccc2c(=O)n1CCO	·	·	-33*	·
COc1ccc(-c2nnc(NC(=O)C(C)C)o2)cc1	7%	0%	-39*	-1%
CC(C)=CCc1c(-c2ccc(O)cc2O)oc2c3c(cc(O)c2c1=O)OC(C)(C)C=C3	-17%	·	-3	·
O=c1[nH]cc(COCc2ccccc2)c(=O)[nH]1	2%	1%	0	0%
CC(C)c1ccc(OCC(=O)NC(Cc2c[nH]c3ccccc23)C(=O)O)cc1 (stereo unspecified)	-1%	-9%	0	3%
c1ccc(-c2sc3ccccc3c2-c2ccc(OCCN3CCOCC3)cc2)cc1	-17%	-1%	-4	3%
Cc1ccc(N2CC(C(=O)N3CCC4(CC3)CC(=O)c3ccccc3O4)CC2=O)cc1 (stereo unspecified)	-1%	-1%	0	0%
Cc1noc(C)c1COc1ccccc1C(=O)N1CCN(S(=O)(=O)c2cccc(Cl)c2)CC1	4%	0%	-1	1%
CC(C)(CCC(=S)N1CCOCC1)C1CCCCC1	-4%	-2%	-40*	-5%
CCOC(=O)c1cc(-c2ccccc2)sc1NC(=O)CC(C)C	-3%	0%	-2	1%
CCCNC(=O)N1CCN(Cc2ccco2)CC1	8%	0%	-63*	3%
CCOc1ccc(C(=O)OCCN(C)C)cc1	0%	-1%	-32*	0%
C[C@H]1c2cccc(O)c2C(O)=C2C(=O)[C@]3(O)C(O)=C(C(N)=O)C(=O)[C@@H](N(C)C)C3[C@@H](O)C21 (stereo partly specified)	1%	1%	-4	2%
C[C@H](CO)N1C[C@H](C)[C@H](CN(C)C(=O)Cc2ccncc2)Oc2ncc(Br)cc2C1=O	·	·	-1	·
COc1ccc(OC)c(/C=C(\C)C(=O)c2c(C)cc(C)[nH]c2=O)c1	-1%	·	-42*	·
O=C(COc1ccccc1[N+](=O)[O-])Nc1cc(Cl)ccc1C(=O)O	6%	45µM*	-1	1%
O=C(Cc1ccccc1)NCCCc1ccccc1	2%	1%	0	-5%

Compound activity as filed in PubChem BioAssay.
